# Molecular target: AgAbp1
# Assay: SPOT peptide array binding signal intensity (averaged, normalized) (arbitrary units (background-subtracted, floor 0; scale differs between SH3 domains)); higher = stronger binding of the SH3 domain to the peptide
# Outline: (§1)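 Four yeast species supplied the SH3 domains, which were expressed as GST fusions in E. coli BL21(DE3) and purified on glutathione Sepharose. Incubation with cellulose membranes carrying synthetic 15-mer peptides, cysteines exchanged for serines, ran overnight at 4°C at 10 μg/ml in TBS-based blocking buffer. Binding signal is reported as normalized, background-subtracted spot intensity averaged over replicates, in arbitrary units not shared between domains.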
row,Binder,SPOT peptide array binding signal intensity
1,APKHAPPPVPNETDN,≤ 0

# Molecular target: AgBbc1
# Assay: as above
# Outline: as §1
row,Binder,SPOT peptide array binding signal intensity
1,APKHAPPPVPNETDN,≤ 0

# Molecular target: AgBem1-D1
# Assay: as above
# Outline: as §1
row,Binder,SPOT peptide array binding signal intensity
1,APKHAPPPVPNETDN,≤ 0

# Molecular target: AgBzz1-D1
# Assay: as above
# Outline: as §1
row,Binder,SPOT peptide array binding signal intensity
1,APKHAPPPVPNETDN,72

# Molecular target: AgBzz1-D2
# Assay: as above
# Outline: as §1
row,Binder,SPOT peptide array binding signal intensity
1,APKHAPPPVPNETDN,≤ 0

# Molecular target: AgCyk3
# Assay: as above
# Outline: as §1
row,Binder,SPOT peptide array binding signal intensity
1,APKHAPPPVPNETDN,≤ 0

# Molecular target: AgFus1
# Assay: as above
# Outline: as §1
row,Binder,SPOT peptide array binding signal intensity
1,APKHAPPPVPNETDN,≤ 0

# Molecular target: AgHof1
# Assay: as above
# Outline: as §1
row,Binder,SPOT peptide array binding signal intensity
1,APKHAPPPVPNETDN,≤ 0

# Molecular target: AgHse1
# Assay: as above
# Outline: as §1
row,Binder,SPOT peptide array binding signal intensity
1,APKHAPPPVPNETDN,≤ 0

# Molecular target: AgLsb1
# Assay: as above
# Outline: as §1
row,Binder,SPOT peptide array binding signal intensity
1,APKHAPPPVPNETDN,≤ 0

# Molecular target: AgLsb4
# Assay: as above
# Outline: as §1
row,Binder,SPOT peptide array binding signal intensity
1,APKHAPPPVPNETDN,≤ 0

# Molecular target: AgMyo5
# Assay: as above
# Outline: as §1
row,Binder,SPOT peptide array binding signal intensity
1,APKHAPPPVPNETDN,1790

# Molecular target: AgNbp2
# Assay: as above
# Outline: as §1
row,Binder,SPOT peptide array binding signal intensity
1,APKHAPPPVPNETDN,≤ 0

# Molecular target: AgRvs167
# Assay: as above
# Outline: as §1
row,Binder,SPOT peptide array binding signal intensity
1,APKHAPPPVPNETDN,≤ 0

# Molecular target: AgSho1
# Assay: as above
# Outline: as §1
row,Binder,SPOT peptide array binding signal intensity
1,APKHAPPPVPNETDN,≤ 0

# Molecular target: AgSla1-D1-D2
# Assay: as above
# Outline: as §1
row,Binder,SPOT peptide array binding signal intensity
1,APKHAPPPVPNETDN,≤ 0

# Molecular target: AgSla1-D3
# Assay: as above
# Outline: as §1
row,Binder,SPOT peptide array binding signal intensity
1,APKHAPPPVPNETDN,2.5

# Molecular target: CaAbp1-D1
# Assay: as above
# Outline: as §1
row,Binder,SPOT peptide array binding signal intensity
1,APKHAPPPVPNETDN,≤ 0

# Molecular target: CaAbp1-D2
# Assay: as above
# Outline: as §1
row,Binder,SPOT peptide array binding signal intensity
1,APKHAPPPVPNETDN,≤ 0

# Molecular target: CaBbc1
# Assay: as above
# Outline: as §1
row,Binder,SPOT peptide array binding signal intensity
1,APKHAPPPVPNETDN,0.25

# Molecular target: CaBem1-D1
# Assay: as above
# Outline: as §1
row,Binder,SPOT peptide array binding signal intensity
1,APKHAPPPVPNETDN,≤ 0

# Molecular target: CaBzz1-D1
# Assay: as above
# Outline: as §1
row,Binder,SPOT peptide array binding signal intensity
1,APKHAPPPVPNETDN,992

# Molecular target: CaBzz1-D2
# Assay: as above
# Outline: as §1
row,Binder,SPOT peptide array binding signal intensity
1,APKHAPPPVPNETDN,115

# Molecular target: CaCyk3
# Assay: as above
# Outline: as §1
row,Binder,SPOT peptide array binding signal intensity
1,APKHAPPPVPNETDN,≤ 0

# Molecular target: CaFus1
# Assay: as above
# Outline: as §1
row,Binder,SPOT peptide array binding signal intensity
1,APKHAPPPVPNETDN,≤ 0

# Molecular target: CaHof1
# Assay: as above
# Outline: as §1
row,Binder,SPOT peptide array binding signal intensity
1,APKHAPPPVPNETDN,≤ 0

# Molecular target: CaHse1
# Assay: as above
# Outline: as §1
row,Binder,SPOT peptide array binding signal intensity
1,APKHAPPPVPNETDN,1.75

# Molecular target: CaLsb1
# Assay: as above
# Outline: as §1
row,Binder,SPOT peptide array binding signal intensity
1,APKHAPPPVPNETDN,≤ 0

# Molecular target: CaLsb4
# Assay: as above
# Outline: as §1
row,Binder,SPOT peptide array binding signal intensity
1,APKHAPPPVPNETDN,≤ 0

# Molecular target: CaMyo5
# Assay: as above
# Outline: as §1
row,Binder,SPOT peptide array binding signal intensity
1,APKHAPPPVPNETDN,110

# Molecular target: CaNbp2
# Assay: as above
# Outline: as §1
row,Binder,SPOT peptide array binding signal intensity
1,APKHAPPPVPNETDN,≤ 0

# Molecular target: CaRvs167
# Assay: as above
# Outline: as §1
row,Binder,SPOT peptide array binding signal intensity
1,APKHAPPPVPNETDN,≤ 0

# Molecular target: CaRvs167-3
# Assay: as above
# Outline: as §1
row,Binder,SPOT peptide array binding signal intensity
1,APKHAPPPVPNETDN,≤ 0

# Molecular target: CaSho1
# Assay: as above
# Outline: as §1
row,Binder,SPOT peptide array binding signal intensity
1,APKHAPPPVPNETDN,≤ 0

# Molecular target: CaSla1-D1-D2
# Assay: as above
# Outline: as §1
row,Binder,SPOT peptide array binding signal intensity
1,APKHAPPPVPNETDN,≤ 0

# Molecular target: CaSla1-D3
# Assay: as above
# Outline: as §1
row,Binder,SPOT peptide array binding signal intensity
1,APKHAPPPVPNETDN,≤ 0

# Molecular target: ScAbp1
# Assay: as above
# Outline: as §1
row,Binder,SPOT peptide array binding signal intensity
1,APKHAPPPVPNETDN,≤ 0

# Molecular target: ScBbc1
# Assay: as above
# Outline: as §1
row,Binder,SPOT peptide array binding signal intensity
1,APKHAPPPVPNETDN,≤ 0

# Molecular target: ScBem1-D1
# Assay: as above
# Outline: as §1
row,Binder,SPOT peptide array binding signal intensity
1,APKHAPPPVPNETDN,≤ 0

# Molecular target: ScBzz1-D1
# Assay: as above
# Outline: as §1
row,Binder,SPOT peptide array binding signal intensity
1,APKHAPPPVPNETDN,618

# Molecular target: ScBzz1-D2
# Assay: as above
# Outline: as §1
row,Binder,SPOT peptide array binding signal intensity
1,APKHAPPPVPNETDN,≤ 0

# Molecular target: ScCyk3
# Assay: as above
# Outline: as §1
row,Binder,SPOT peptide array binding signal intensity
1,APKHAPPPVPNETDN,≤ 0

# Molecular target: ScFus1
# Assay: as above
# Outline: as §1
row,Binder,SPOT peptide array binding signal intensity
1,APKHAPPPVPNETDN,≤ 0

# Molecular target: ScHof1
# Assay: as above
# Outline: as §1
row,Binder,SPOT peptide array binding signal intensity
1,APKHAPPPVPNETDN,≤ 0

# Molecular target: ScHse1
# Assay: as above
# Outline: as §1
row,Binder,SPOT peptide array binding signal intensity
1,APKHAPPPVPNETDN,≤ 0

# Molecular target: ScLsb1
# Assay: as above
# Outline: as §1
row,Binder,SPOT peptide array binding signal intensity
1,APKHAPPPVPNETDN,≤ 0

# Molecular target: ScLsb2
# Assay: as above
# Outline: as §1
row,Binder,SPOT peptide array binding signal intensity
1,APKHAPPPVPNETDN,≤ 0

# Molecular target: ScLsb3
# Assay: as above
# Outline: as §1
row,Binder,SPOT peptide array binding signal intensity
1,APKHAPPPVPNETDN,≤ 0

# Molecular target: ScLsb4
# Assay: as above
# Outline: as §1
row,Binder,SPOT peptide array binding signal intensity
1,APKHAPPPVPNETDN,≤ 0

# Molecular target: ScMyo3
# Assay: as above
# Outline: as §1
row,Binder,SPOT peptide array binding signal intensity
1,APKHAPPPVPNETDN,1380

# Molecular target: ScMyo5
# Assay: as above
# Outline: as §1
row,Binder,SPOT peptide array binding signal intensity
1,APKHAPPPVPNETDN,1230

# Molecular target: ScNbp2
# Assay: as above
# Outline: as §1
row,Binder,SPOT peptide array binding signal intensity
1,APKHAPPPVPNETDN,≤ 0

# Molecular target: ScPex13
# Assay: as above
# Outline: as §1
row,Binder,SPOT peptide array binding signal intensity
1,APKHAPPPVPNETDN,≤ 0

# Molecular target: ScRvs167
# Assay: as above
# Outline: as §1
row,Binder,SPOT peptide array binding signal intensity
1,APKHAPPPVPNETDN,≤ 0

# Molecular target: ScSho1
# Assay: as above
# Outline: as §1
row,Binder,SPOT peptide array binding signal intensity
1,APKHAPPPVPNETDN,≤ 0

# Molecular target: ScSla1-D1-D2
# Assay: as above
# Outline: as §1
row,Binder,SPOT peptide array binding signal intensity
1,APKHAPPPVPNETDN,≤ 0

# Molecular target: ScSla1-D3
# Assay: as above
# Outline: as §1
row,Binder,SPOT peptide array binding signal intensity
1,APKHAPPPVPNETDN,≤ 0

# Molecular target: SpAbp1-D1
# Assay: as above
# Outline: as §1
row,Binder,SPOT peptide array binding signal intensity
1,APKHAPPPVPNETDN,≤ 0

# Molecular target: SpBbc1
# Assay: as above
# Outline: as §1
row,Binder,SPOT peptide array binding signal intensity
1,APKHAPPPVPNETDN,≤ 0

# Molecular target: SpBzz1-D1
# Assay: as above
# Outline: as §1
row,Binder,SPOT peptide array binding signal intensity
1,APKHAPPPVPNETDN,≤ 0

# Molecular target: SpBzz1-D2
# Assay: as above
# Outline: as §1
row,Binder,SPOT peptide array binding signal intensity
1,APKHAPPPVPNETDN,≤ 0

# Molecular target: SpCyk3
# Assay: as above
# Outline: as §1
row,Binder,SPOT peptide array binding signal intensity
1,APKHAPPPVPNETDN,≤ 0

# Molecular target: SpHof1
# Assay: as above
# Outline: as §1
row,Binder,SPOT peptide array binding signal intensity
1,APKHAPPPVPNETDN,≤ 0

# Molecular target: SpHof1-2
# Assay: as above
# Outline: as §1
row,Binder,SPOT peptide array binding signal intensity
1,APKHAPPPVPNETDN,≤ 0

# Molecular target: SpHof1-3
# Assay: as above
# Outline: as §1
row,Binder,SPOT peptide array binding signal intensity
1,APKHAPPPVPNETDN,≤ 0

# Molecular target: SpHse1
# Assay: as above
# Outline: as §1
row,Binder,SPOT peptide array binding signal intensity
1,APKHAPPPVPNETDN,140

# Molecular target: SpLsb1
# Assay: as above
# Outline: as §1
row,Binder,SPOT peptide array binding signal intensity
1,APKHAPPPVPNETDN,≤ 0

# Molecular target: SpLsb4
# Assay: as above
# Outline: as §1
row,Binder,SPOT peptide array binding signal intensity
1,APKHAPPPVPNETDN,≤ 0

# Molecular target: SpMyo1
# Assay: as above
# Outline: as §1
row,Binder,SPOT peptide array binding signal intensity
1,APKHAPPPVPNETDN,691

# Molecular target: SpNbp2
# Assay: as above
# Outline: as §1
row,Binder,SPOT peptide array binding signal intensity
1,APKHAPPPVPNETDN,≤ 0

# Molecular target: SpPex13
# Assay: as above
# Outline: as §1
row,Binder,SPOT peptide array binding signal intensity
1,APKHAPPPVPNETDN,≤ 0

# Molecular target: SpRvs167
# Assay: as above
# Outline: as §1
row,Binder,SPOT peptide array binding signal intensity
1,APKHAPPPVPNETDN,2.5

# Molecular target: SpSla1-D1-D2
# Assay: as above
# Outline: as §1
row,Binder,SPOT peptide array binding signal intensity
1,APKHAPPPVPNETDN,≤ 0

# Molecular target: SpSla1-D3
# Assay: as above
# Outline: as §1
row,Binder,SPOT peptide array binding signal intensity
1,APKHAPPPVPNETDN,≤ 0

# Reference: the supplement of paper PMC4466140
